Hit rate of the full screen: of about 340,000 compounds, about 2,100 (0.62%) were called active.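 Rule for the calls: active = first-screen hits whose inhibition reached a set limit at any dose in the follow-up dose series; inconclusive = inhibition above the set first-screen limit but never retested; inactive = the rest.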 These entries were drawn from the full list. Potency and affinity values are given separately.
target: Rac GTPase-activating protein 1 (Homo sapiens) (UniProt Q9H0H5); experiment: MgcRacGAP GTPase-activating activity inhibitors, confirmation, biochemical, ADP Hunter fluorescence, primary and confirmatory (AID 624330); conditions: MgcRacGAP-stimulated Rac1 GTP hydrolysis, at 30 µM, stronger effect = higher value, GST-tagged Rac1 F28L mutant substrate;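 note: fluorescence reports GDP produced by GAP-driven GTP hydrolysis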
Sequence (Q9H0H5 whole entry, looked up): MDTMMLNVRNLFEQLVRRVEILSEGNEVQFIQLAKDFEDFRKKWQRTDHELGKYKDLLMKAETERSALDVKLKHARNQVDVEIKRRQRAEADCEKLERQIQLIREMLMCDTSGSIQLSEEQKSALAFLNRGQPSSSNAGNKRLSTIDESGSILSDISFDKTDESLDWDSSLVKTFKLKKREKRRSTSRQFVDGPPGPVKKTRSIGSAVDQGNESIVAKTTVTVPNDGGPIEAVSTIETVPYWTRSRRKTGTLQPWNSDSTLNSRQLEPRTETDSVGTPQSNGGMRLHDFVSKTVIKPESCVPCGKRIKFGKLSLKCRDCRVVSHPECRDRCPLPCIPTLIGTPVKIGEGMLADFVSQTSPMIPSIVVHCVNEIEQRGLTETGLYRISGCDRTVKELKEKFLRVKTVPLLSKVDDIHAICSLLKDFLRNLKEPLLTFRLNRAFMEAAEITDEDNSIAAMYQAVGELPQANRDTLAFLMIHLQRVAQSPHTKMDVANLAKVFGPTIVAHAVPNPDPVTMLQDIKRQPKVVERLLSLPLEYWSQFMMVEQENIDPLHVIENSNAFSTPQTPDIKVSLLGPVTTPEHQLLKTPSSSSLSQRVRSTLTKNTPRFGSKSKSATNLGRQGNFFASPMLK

inhibition, inactive:
CCCCOC(=O)C1=C(C)Nc2ncnn2C1c1ccc(OC)c(OC)c1OC (stereo not drawn) 0.42%
COc1ccccc1N1CCN(Cc2cc3c(cc2Br)OCCO3)CC1 2.26%
O=C(CN1CCCCC1)Nc1ccccc1 -4.92%
COc1ccc(N2CCN(Cc3cc4c(cc3Br)OCCO4)CC2)cc1 4.68%
O=C(CN1CCCCCC1)Nc1ccc(Br)cc1 5.51%
O=C(CNCC1CCCO1)Nc1ccccc1N1CCOCC1 (stereo not drawn) 22%
O=C(CNC1CCCCCC1)Nc1ccccc1N1CCCCC1 8.73%
Cc1ccc(NC(=O)c2cnccn2)cc1S(=O)(=O)N1CCCCCC1 6.35%
COc1ccc(-c2nc(NC3=NCCCCC3)sc2C)cc1 6.19%
CCCNC(=O)c1onc(CSc2ccc(Cl)cc2)c1C(=O)NCC1CC1 7.59%
COC(=O)c1ccc(NC(=O)c2cn(-c3ccccc3)nc2-c2ccncc2)cc1 -0.99%
CN(C)c1ccc2c3c(ccc(N(C)C)c13)COC2 -1.08%
CN=Cc1nc(-c2ccccc2)oc1O 10.2%
CC(C)(C)N=Cc1cc(-c2ccccc2)sc1O 7.65%
CCCn1c(N2CCN(C(=O)N3CCCCC3)CC2)nc2ccccc21 -9.24%
C#CCOCCOCCOCCNc1nc(N2CCN(C(=O)CCCCCCCCCCNC(=O)[C@@H](CCSC)n3cc(CCO)nn3)CC2)nc(N2CCN(C(=O)CCCCCCCCCCNC(=O)[C@H](CCSC)n3cc(CCO)nn3)CC2)n1 -2.72%
C#CCOCCOCCOCCNc1nc(N2CCN(C(=O)C([C@@H](C)O)n3cc([C@@H](N)CCCCN)nn3)CC2)nc(N2CCN(C(=O)[C@H](CCCCN)n3cc([C@@H](N)CC(N)=O)nn3)CC2)n1 (stereo partly drawn) 30.2%
C#CCOCCOCCOCCNc1nc(N2CCN(C(=O)[C@H](CCC(=O)O)n3cc([C@@H](N)CCCCN)nn3)CC2)nc(N2CCN(C(=O)[C@H](CCC(=O)O)n3cc([C@@H](N)CCCCN)nn3)CC2)n1 3.63%
C#CCOCCOCCOCCNc1nc(N2CCN(C(=O)[C@H](CCC(=O)O)n3cc(CN)nn3)CC2)nc(N2CCN(C(=O)[C@H](CCCCN)n3cc([C@@H](N)CC(N)=O)nn3)CC2)n1 8.54%
C#CCOCCOCCOCCNc1nc(N2CCN(C(=O)[C@H](CCCCN)n3cc(CN)nn3)CC2)nc(N2CCN(C(=O)[C@H](CCC(=O)O)n3cc(CN)nn3)CC2)n1 10.3%
C#CCOCCOCCOCCNc1nc(N2CCN(C(=O)C([C@@H](C)O)n3cc([C@@H](N)CCCCN)nn3)CC2)nc(N2CCN(C(=O)C([C@@H](C)O)n3cc([C@@H](N)CCCCN)nn3)CC2)n1 (stereo partly drawn) 27.4%
C#CCOCCOCCOCCNc1nc(N2CCOCC2)nc(N2CCN(C(=O)[C@H](CCCCN)n3cc(CN)nn3)CC2)n1 20.9%
C#CCOCCOCCOCCNc1nc(N2CCN(C(=O)CCCCCCCCCCNC(=O)[C@@H](CCSC)n3cc(CCO)nn3)CC2)nc(N2CCN(C(=O)CCCCCCCCCCNC(=O)[C@H](CCC(=O)O)n3cc(CCCCCN)nn3)CC2)n1 8.01%
COc1ccc(S(=O)(=O)N2CCN(c3ncccn3)CC2)cc1 -2.15%
COc1ccc(NC(=O)c2ccc(N3CCCC3=O)cc2)cc1Cl -8.17%
Cc1ccc(SCC(=O)Nc2ccc(N3CCOCC3)cc2)cc1 9.38%
Cc1ccc(Cn2ccc(NC(=O)c3noc4c3CCCC4)n2)cc1 -0.93%
Cc1cc(C(F)(F)F)nn1Cc1n[nH]c(=S)n1Cc1ccccc1 8.02%
CCC(O)CNC(=O)NC(=C(Cl)Cl)c1ccc(C)c(F)c1 (stereo not drawn) -0.09%
O=C(N/N=C\c1cccc(Cl)c1)c1n[nH]c2c1CCCC2 2.96%
CCOC(=O)CNC(=O)C(=O)c1c(O)[nH]c2ccccc12 15.3%
Cc1ccc2c(COC(=O)C34CC5CC(CC(C5)C3)C4)cc(=O)oc2c1 0.94%
Cc1ccc(NCC(=O)c2ccccc2)cc1Cl 3.37%
Cc1ccc(S(=O)(=O)NC(=O)Nc2ccc(F)c(F)c2)cc1 8.4%
COc1cc(NC(=O)NS(=O)(=O)c2ccc(C)cc2)cc(OC)c1 4.34%
COc1ccc(N2CCN(CC(=O)c3c[nH]c4ccccc34)CC2)cc1 -4.34%
CNC(=O)CSc1nc2sccc2c(=O)n1-c1ccccc1 4.24%
CCN(CC)C(=O)CSc1nc(N)c(C(=O)Nc2ccc(OC)cc2)s1 14%
CN(C)c1ccc(NC(=O)c2sc(SCC(=O)Nc3ccc(Br)cc3)nc2N)cc1 10.8%
COc1ccc(NC(=O)CSc2nc(N)c(C(=O)Nc3ccc(N(C)C)cc3)s2)cc1 16.4%
Cc1nnc(SCC(=O)Nc2nccs2)s1 1.9%
Cc1cc(C)cc(OCC(=O)OCC(=O)NC2CC2)c1 -3.46%
CC(C)C(O)(C#CCN1CCCCC1)c1ccccc1 (stereo not drawn) -1.57%
Cc1ccc(NC(=O)CSCC(=O)Nc2nnc(C3CC3)s2)cc1 7.27%
CCOC(=O)c1c(C)n(-c2ccc(C)cc2)c2ccc(OCC(O)CNCCCO)cc12 (stereo not drawn) 14.9%
CCOC(=O)c1c(C)n(-c2ccc(C)cc2)c2ccc(OCC(O)CN3CCN(C)CC3)cc12 (stereo not drawn) 5.99%
O=C(COC(=O)c1cc(=O)[nH]c(=O)[nH]1)NCc1ccccc1 3.71%
O=C(Nc1nnc(-c2ccncc2)s1)C1CCCO1 (stereo not drawn) 2.37%
CC(C)CN(C(=O)COC(=O)c1cc(=O)[nH]c2ccccc12)c1c(N)n(Cc2ccccc2)c(=O)[nH]c1=O 4.11%
CCOc1ccc(OCC(O)CNC2CCN(Cc3ccccc3)CC2)cc1 (stereo not drawn) 7.46%
OC(CNCCc1ccccc1)COc1ccc(OCC(O)CNCCc2ccccc2)cc1 (stereo not drawn) 8.04%
COc1ccc(CNCC(O)COc2ccc(C(C)(C)c3ccccc3)cc2)cc1 (stereo not drawn) 26.6%
CC(C)(c1ccccc1)c1ccc(OCC(O)CN2CCCC2)cc1 (stereo not drawn) 9.77%
